Experimental data: PubChem BioAssay (NCATS)
Records with an inconclusive call do not appear. The source made the active and inactive calls. Calls come from the whole dose curve.

Experiment: qHTS for inhibitors of Rabies Virus screened against the NCATS CANVASS Library (AID 1347402)
Settings: Rabies virus infection cell assay; series mostly up to 45.9 µM

| SMILES | outcome |
| --- | --- |
| COC1C(C)OC(OCC23C[C@@H]4[C@H](C)CC[C@H]4C4(C=O)CC2C=C(C(C)C)C34C(=O)O)[C@@H](O)[C@H]1O (stereo partly specified) | inactive |
| CN1CC[C@]23c4ccccc4N[C@H]1[C@]21CCN(C)[C@H]3Nc2ccccc21 | inactive |
| C/C=C1/CC[C@@H]2c3[nH]c4ccccc4c3CCN2C1 | inactive |
| C/C=C/c1cc(OC)c2c(c1)[C@@H](C)[C@H](c1ccc(O)c(OC)c1)O2 | inactive |
| C=C1/C=C\C(CCC)=C\c2csc(n2)C(C)NC(=O)C[C@@]2(CC(=O)O)CCC(=C)[C@H](C1)S2 (stereo partly specified) | inactive |
| C/C=C/C=C/C1(O)C2C=C3C(=O)CC45C(=O)C(O)=C(C)C(=O)C4C1C1(C(=O)C(O)=C(C)C(=O)C351)C2C (stereo unspecified) | inactive |
